Compounds without any hit were thinned out: in the full panel of roughly 79,000, 15% have a hit. Calls of active or inactive are those of the source. Rule as the data show it: active = growth inhibition above about 70%; inactive = the rest.
Assays:
[1] = NCI Yeast Anticancer Drug Screen. Data for the rad50 strain (AID 155);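 also: 0% = growth of vehicle-only cultures of the same strain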; settings: S. cerevisiae rad50 strain growth inhibition; at 50.0 µM; active compounds read high
Method in brief: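 Growth of the mutant yeast was measured after compound exposure and referenced to vehicle-treated cultures.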

[2] = NCI Yeast Anticancer Drug Screen. Data for the mec2-1 strain (AID 157); settings: S. cerevisiae mec2-1 strain, at 50.0 µM, active compounds read high
Method in brief: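 Growth inhibition is read against vehicle-treated controls after compound exposure of the mec2-1 yeast strain, which is defective in DNA damage repair or cell cycle control.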

[3] = NCI Yeast Anticancer Drug Screen. Data for the sgs1 mgt1 strain (AID 161);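 also: 0% = growth of cultures given vehicle only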; settings: S. cerevisiae sgs1 mgt1 strain, at 50.0 µM, active compounds read high
Method in brief: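 Compounds are added to genetically altered yeast, and growth is compared with cultures given vehicle alone to give percent inhibition.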

[4] = NCI Yeast Anticancer Drug Screen. Data for the cln2 rad14 strain (AID 165);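 also: 0% = growth equal to vehicle treated cultures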; settings: S. cerevisiae cln2 rad14 strain, at 50.0 µM, active compounds read high
Method in brief: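 Growth inhibition, relative to vehicle-treated controls, is the read-out. The test organism is a yeast strain with defined genetic alterations, cln2 rad14.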

[5] = NCI Yeast Anticancer Drug Screen. Data for the bub3 strain (AID 167); settings: S. cerevisiae bub3 mutant strain, at 50.0 µM, active compounds read high
Method in brief: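 Whole-cell yeast assay. The mutant strain was incubated with compounds, and growth inhibition was determined by comparison with vehicle-treated cells.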

[6] = NCI Yeast Anticancer Drug Screen. Data for the mlh1 rad18 strain (AID 175); settings: S. cerevisiae mlh1 rad18 strain growth inhibition; at 50.0 µM; active compounds read high
Method in brief: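 Cells of a genetically altered yeast strain, deficient in DNA damage repair, were treated with compound. Their growth was then compared with that of vehicle-treated cultures to give inhibition.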

Measured: growth inhibition

O=C(O)CCc1cccc2ccccc12
inactive: [1] 30.1% | [2] 10.8% | [3] 32.7% | [4] 14.4% | [5] 3.35% | [6] 35.3%

O=C(O)COc1ccc(I)cc1I
inactive: [1] 23.3% | [2] -8.05% | [3] -4.85% | [4] -37.5% | [6] 19.2%

Cn1c2ccccc2c2c3ccc[n+](C)c3ccc21
inactive: [1] 8% | [2] -2.9% | [3] 8.7% | [4] -57.5% | [6] 2.1%

CCN(CC)/[N+]([O-])=N/O
inactive: [1] 26.6% | [2] -14.8% | [3] -2.35% | [4] -0.6% | [6] 16.1%

CC(C)=NOC(C)C(=O)O (stereo unspecified)
inactive: [1] -11.9% | [2] 18.2% | [3] -24.4% | [4] 10.2% | [5] -0.9% | [6] -3.15%

CN/C=C(/OCc1ccccc1)c1ccc(O)c(O)c1
inactive: [1] 2.2% | [2] 0.9% | [3] 3.05% | [4] -6% | [6] 19.2%

COc1cc(-c2cc(=O)c3c(O)c(OC)c(OC)cc3o2)ccc1O
inactive: [1] -34.3% | [2] -40.2% | [3] -28.5% | [4] -22.1% | [6] -41.5%

COc1cc(C2OCCO2)ccc1O
inactive: [1] 12.8% | [2] 7.05% | [3] -0.35% | [4] 39% | [6] -11%

COc1ccc2c(c1)C1(C)CCCC(C)C1=CC2=O (stereo unspecified)
active: [1] 84% | [2] 78.3% | [3] 82.8% | [6] 85%
inactive: [4] 28.1%

COc1ccccc1/C=N\NC(C)=O
inactive: [1] -9.9% | [2] 6.05% | [3] 5.35% | [4] 2.25% | [5] 6.05% | [6] -14.7%

Cc1ccc(C)c(NC(=O)Oc2ccc(Cl)cc2Cc2ccccc2)c1
inactive: [1] 5.35% | [2] -3.5% | [3] 0.05% | [4] 11.8% | [6] 7.1%

O=C1NNCc2c1sc1ccccc21
inactive: [1] 0.25% | [2] -4.15% | [3] -17.4% | [4] -41.3% | [6] 4.6%

O=c1nc(NCC23CC4CC(CC(C4)C2)C3)ccn1C1OC(CO)C(O)C1O (stereo unspecified)
inactive: [1] 21.8% | [2] -0.95% | [3] -8.1% | [4] 16.6% | [6] -6.5%

O=C(O)C#Cc1ccc(Cl)cc1
inactive: [1] -20.1% | [2] -23.8% | [3] -17.6% | [4] -9.05% | [6] -13.6%

CC1=NOC(C)(O)/C1=N/O (stereo unspecified)
inactive: [1] 6.8% | [2] 1.05% | [3] 17.9% | [4] -2.75% | [6] -21.3%

COC(=O)c1c(-c2ccc3c(c2)OCO3)cn(C)c1C
inactive: [1] 5.7% | [2] 1.85% | [3] 24.6% | [4] -5.25% | [6] 11.6%

CC(=O)CC1(O)C(=O)C(C(C)(C)C)=CC2(C(C)(C)C)OC12 (stereo unspecified)
inactive: [1] 2.25% | [2] -13.1% | [3] -3.45% | [4] -10.1% | [6] 0.25%

C[N+](C)(C)CBr
inactive: [1] 36.8% | [2] -11% | [3] -21.5% | [4] -40.6% | [6] -37.2%

c1ccc2c(c1)C(=Nc1ccc(N=C3c4ccccc4-c4ccccc43)cc1)c1ccccc1-2
inactive: [1] 1.8% | [2] -0.55% | [3] -5.7% | [4] -1% | [6] -20.6%

Nc1ccc(N)c(C(=O)O)c1
inactive: [1] -9.35% | [2] 15.1% | [3] 1.1% | [4] -2.5% | [6] -8.9%

CN(N=O)C(=O)NC(CCCCNC(=O)OCc1ccccc1)C(=O)OCc1ccccc1 (stereo unspecified)
inactive: [1] 5.95% | [2] -10.1% | [3] -2.8% | [4] -22.4% | [6] -11.2%

COC1(OC)CC2C(=O)N(Cc3ccccc3)C1C=C2S(=O)(=O)c1ccccc1 (stereo unspecified)
inactive: [1] 2.5% | [2] 9.65% | [3] -18.2% | [4] -47.5% | [6] 8.25%

O=C(O)/C(=C\c1ccncc1)c1cccc2ccccc12
inactive: [1] 0.85% | [2] -12% | [3] -37.4% | [4] -24.9% | [6] -9.65%

Cc1cc2c(=O)cc(-c3ccccc3Cl)oc2c(C(=O)O)c1C
inactive: [1] -3.1% | [2] -10.3% | [3] -4.45% | [4] 8.2% | [6] -18.6%

OC(Cc1ccc2ccccc2n1)(C(F)(F)Cl)C(F)(F)Cl
inactive: [1] -39% | [2] -55.2% | [3] -10.7% | [4] -9.7% | [6] -31.1%

CC(=O)c1cc2c(cc1C)CCCC2(C)C
inactive: [1] 0.95% | [2] -3.8% | [3] -2.4% | [4] -1.5% | [6] 1.35%

COc1ccc(C(C)=O)c(O)c1OC
inactive: [1] -3.3% | [2] 4.7% | [3] 9.1% | [4] -3.35% | [6] 3%

CC1=C(C(=O)OCCc2ccc([N+](=O)[O-])cc2)C(c2cccc([N+](=O)[O-])c2)C(C(=O)OC(C)C)=C(C)N1 (stereo unspecified)
inactive: [1] 0.15% | [2] -6.95% | [3] 12.8% | [4] 0.45% | [6] -30.9%

O=C(NN1C(=O)CS(=O)(=O)C1c1ccccc1F)c1ccncc1 (stereo unspecified)
inactive: [1] -8% | [2] -4.4% | [3] 8.3% | [4] -9.35% | [6] 7.75%

CCNCC(=O)Nc1ccccc1C(=O)OCC
inactive: [1] -2.7% | [2] 14% | [3] 0.2% | [4] -22.5% | [6] 10.1%

O/N=C(\CC(O)(C(F)(F)F)C(F)(F)F)c1cccs1
active: [1] 81% | [2] 76.9% | [4] 87.5% | [6] 93.5%
inactive: [3] 45.6%

CCCCCCNCc1cc(CNCCCCCC)c(O)c(CNCCCCCC)c1
inactive: [1] 4.5% | [2] 15.4% | [3] 18.4% | [4] -2.4% | [6] 29.6%

COC(=O)c1ccccc1N=NNc1ccc(C(F)(F)F)c([N+](=O)[O-])c1
inactive: [1] -10.4% | [2] -1.85% | [3] 16.1% | [4] -2.35% | [5] 9.95% | [6] -11.7%

COC(=O)[C@]1(C)CCCn2c(=O)n(-c3ccccc3)c(=O)n21
inactive: [1] 13.9% | [2] 11.3% | [3] -6.65% | [4] 9.75% | [5] 13.8% | [6] -21.6%

O=C(c1ccncc1)c1c(Cc2ccccc2)ccc2ccccc12
inactive: [1] -0.3% | [2] -0.65% | [3] -9.25% | [4] -4% | [6] -1.35%

COc1ccc(N=C2SC(=N/N=c3\sc4ccccc4n3C)SC2=Nc2ccc(OC)cc2)cc1
inactive: [1] 4.15% | [2] -32.9% | [3] -2.9% | [4] -41.1% | [5] 28.9% | [6] -12.7%

COc1cc2ccc1OCc1cccc(n1)COc1ccc(cc1OC)C=NCCNCCN=C2
inactive: [1] -4.6% | [2] -22.8% | [3] -14.9% | [4] -21.8% | [6] -17.4%

CC(=O)OCC1OC(n2ccc(=O)[nH]c2=O)CC1N=[N+]=[N-] (stereo unspecified)
inactive: [1] -25.1% | [2] 8.7% | [3] 1.05% | [5] 13.3% | [6] 0.35%

O=C1CSC2=NC3=C(COC/C3=C\c3ccc(Br)cc3)C(c3ccc(Br)cc3)N12 (stereo unspecified)
inactive: [1] 7.05% | [2] 14.3% | [3] 39.1% | [5] 33.6% | [6] 33.1%

O=C(COc1ccc(Cl)c(Cl)c1)Nc1cccc(C(=O)CCl)c1
active: [5] 81.3%
inactive: [1] 36.6% | [2] 50% | [3] 45.5% | [6] 62.8%

CC(=O)Nc1ccc2oc(C)nc2c1
inactive: [1] 23.9% | [2] -1.3% | [3] 8.3% | [5] 13.2% | [6] 20.6%

Cc1cc2nc3c(=O)[nH]c(=O)nc-3n(CC(O)C(O)C(O)C(O)CO)c2cc1C (stereo unspecified)
inactive: [1] 33.5% | [2] 3.2% | [3] -14.4% | [5] -7.7% | [6] 23.2%

From PubChem BioAssay (NCI)
